High-throughput results deposited in PubChem by several laboratories.
IDE cell activ: human IDE activators in live cells, primary screen, fluorescence polarization, HEK cells, FAbeta-B substrate; Insulin-degrading enzyme (Homo sapiens), P14735; hit rate 0.073% among 340,000; activation, % at 5.96 µM; FAbeta-B cleavage; 0% vehicle, 100% cell-free pure enzyme wells;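 active = activation above the mean of all tested compounds plus 3 SD, set per screening campaign, cut at about 17% in these data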
PP5 primary: PP5 phosphatase inhibitors, primary screen, biochemical, fluorescence; inhibition, % at 6.7 µM; hit rate 0.18% among 320,000; purified PP5c, OMFP substrate fluorescence; AID 1987, 2009;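 active = inhibition above the campaign's mean inhibition across all tested compounds plus 3 SD, cut at about 9.5% in these data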;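 also: 0% = DMSO only and 100% = 100 µM cantharidin control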
Target sequence (P53041 whole entry, looked up): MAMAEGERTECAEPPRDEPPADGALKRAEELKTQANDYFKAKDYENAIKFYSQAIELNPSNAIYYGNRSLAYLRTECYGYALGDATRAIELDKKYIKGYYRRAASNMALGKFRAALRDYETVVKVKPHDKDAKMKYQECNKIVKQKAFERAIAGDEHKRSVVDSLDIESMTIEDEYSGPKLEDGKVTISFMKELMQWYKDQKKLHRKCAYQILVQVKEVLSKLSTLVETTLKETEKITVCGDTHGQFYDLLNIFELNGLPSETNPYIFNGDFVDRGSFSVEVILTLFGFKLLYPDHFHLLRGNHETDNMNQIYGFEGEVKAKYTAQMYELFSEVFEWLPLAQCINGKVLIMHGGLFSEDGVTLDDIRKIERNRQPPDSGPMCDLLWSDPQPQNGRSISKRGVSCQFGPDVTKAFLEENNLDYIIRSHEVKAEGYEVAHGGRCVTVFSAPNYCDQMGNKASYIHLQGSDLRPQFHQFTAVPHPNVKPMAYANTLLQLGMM
SKKanGAS inh: S. pyogenes SKKanGAS growth inhibitors in kanamycin, primary screen, streptokinase expression inhibitor project, SKKanGAS strain, BacTiter-Glo luminescence; 6 h; inhibition, % at 7.5 µM; hit rate 1.3% among 300,000; AID 1662, 2009;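 active = mean replicate score, as percent of positive control median, at least 50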;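 also: strain carries kanamycin resistance gene driven by streptokinase promoter and grows in 40 µg/ml kanamycin; loss of luminescence reflects streptokinase promoter inhibition or plain growth inhibition; 0% = median of DMSO wells and 100% = positive control at its reference dose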
PP1 counter: PP1-alpha phosphatase inhibitors, primary screen, counter-screen for PP5 inhibitor project, biochemical, fluorescence, OMFP substrate, single point. purified PP1alpha. inhibition, % at 6.7 µM. hit rate 0.9% among 320,000. AID 2235, 2010;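 active = inhibition above the mean inhibition of all tested compounds plus 3 SD, computed separately for each screening campaign, cut at about 15% in these data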
IDE cell inh: human IDE inhibitors in live cells, primary screen, fluorescence polarization, HEK cells, FAbetaB substrate | Insulin-degrading enzyme (Homo sapiens), P14735 | FAbetaB cleavage | inhibition, % at 5.59 µM | hit rate 0.41% among 320,000 | AID 434962, 2010;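 active = percent inhibition above the average of all tested compounds plus 3 SD, set per screening campaign, cut at about 16% in these data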;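 also: IDE supplied by intact live HEK cells; FP after avidin binding of uncleaved biotin substrate so inhibition keeps polarization high; 0% = DMSO wells and 100% = 60 µM reference IDE inhibitor Ii1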
Exocytosis inh: LAMP-1 surface exposure blockers, TALL-104 cells – cell-based, flow cytometry, MLPCN library, primary screen | inhibition, % at 10 µM | AID 651702, 2012 | TALL-104 LAMP-1 surface exposure; cells stimulated with thapsigargin and PMA | hit rate 0.66% among 360,000;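 active = inhibition above about 55%, limit read from the data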
Numbers without * were called inactive; ? = inconclusive; . = no result given. This is a sample that favours compounds with a hit; in the whole collection about 2.8% have one here.

SMILES	IDE cell activ	PP5 primary	SKKanGAS inh	PP1 counter	IDE cell inh	Exocytosis inh
O=C1NC(c2ccccc2)N=C2Oc3ccccc3C=C12 (centres undefined)	-4	.	.	.	.	-5
NCCNc1ccc(C(=O)N2c3ccccc3Sc3ccccc32)cc1[N+](=O)[O-]	1	1	-2	8	-3	66*
O=C1CC(=C(c2ccccc2)c2ccccc2)C(=O)N1CCCCN1CCN(c2ccccc2)CC1	-1	4	-3	15	4	58*
COc1ccc2[nH]c(O)c(N=NC(=O)c3ccc(NS(=O)(=O)c4cccs4)cc3)c2c1	6	0	.	17*	-4	1
COc1cc(C2Nc3cccc4cccc(c34)N2)ccc1O	19*	0	13	-1	-1	2
O=[N+]([O-])c1ccc(C2=NN(c3ccccc3)C(c3ccco3)C2)cc1 (centres undefined)	0	.	-7	.	.	1
COc1ccc(/C=C/C(=O)NC(=S)NNC(=O)c2ccco2)cc1	-3	2	78*	8	6	7
O=C(COc1ccc(S(=O)(=O)N2CCOCC2)cc1)NCCc1ccc(Cl)cc1	.	.	.	.	.	-4
CCC(=O)N1CCc2cc(OC)c(OC)cc2C1COc1ccc(C(=O)OC)cc1 (centres undefined)	4	0	.	-3	2	31
CC1(C)Cc2c(cnn2-c2ccccc2)C(NC(=O)CCCN2CCCC2=O)C1 (centres undefined)	1	2	61*	-2	3	1
O=c1cc(N2CCCCC2)c(-c2ccccc2)nn1Cc1ccc(Cl)cc1	3	2	94*	0	0	11
Cc1cn(CCOc2ccc(Cl)cc2)c(=O)[nH]c1=O	2	-3	-6	0	-4	9
Cc1ccc(S(=O)(=O)Nc2cc(Cl)c(O)c3ncccc23)cc1	-8	3	79*	6	2	19
CCC(CC)NC(=O)c1oc2ccccc2c1COc1ccccc1	7	4	52*	7	-6	1
O=C(Cc1ccc(Cl)cc1)Nc1ccc(N2CCCC2)cc1	-2	-6	0	-2	0	3
O=C(NNC(=O)c1ccccc1OCc1ccccc1)c1ccccc1F	3	1	3	0	-1	-10
Cc1cccc(C)c1NC(=O)CN(c1c(C)cccc1C)S(C)(=O)=O	.	.	.	.	.	1
N/C(=N\N=C/c1ccc(Br)cc1)N/N=C\c1ccc(Br)cc1	-4	3	?	14	-1	63*
Cc1ccc(C(=O)NNC2=Nc3cccc4cccc2c34)cc1	-1	2	58*	-2	7	-2
CCC(=O)NC(c1cccs1)c1cc([N+](=O)[O-])c2cccnc2c1OC (centres undefined)	.	.	.	.	.	-3
Oc1ccc(Cl)cc1-c1cc(-c2ccccc2Cl)[nH]n1	5	5	3	0	-1	0
Nc1nc2nc(SCC(=O)N3CCCc4ccccc43)[nH]c2c(=O)[nH]1	.	-1	-16	15*	1	.
CC1CC(C)CN(c2ncc3c(n2)CC(c2ccccc2Cl)CC3=O)C1 (centres undefined)	5	-4	63*	1	-1	-7
CC(C)(C)OC(=O)N1CCC(c2cc(=O)n3[nH]cc(C(=O)Nc4ccc(F)c(Cl)c4)c3n2)CC1	6	1	68*	2	0	4
O=C(CNC(=O)c1ccco1)NCc1nc2ccccc2[nH]1	0	1	51*	0	2	-4
SMILES	IDE cell activ	PP5 primary	SKKanGAS inh	PP1 counter	IDE cell inh	Exocytosis inh
Cc1cccn2c(Nc3ccccc3)c(-c3ccccn3)nc12	1	0	68*	12	-5	-3
CC1(C)Cc2c(sc(NC(=O)COc3ccc(Cl)cc3)c2C#N)C(C)(C)N1	-1	1	0	3	4	44
CC(C)N1CCCC(C)(C(=O)Nc2cccc(Oc3ccccc3)c2)C1 (centres undefined)	.	.	.	.	.	1
CCN(CC(=O)Nc1ccc(NC(C)=O)cc1)C(=O)c1ccc(Sc2nncn2C)c([N+](=O)[O-])c1	.	.	.	.	.	0
C=CCn1c(CCc2cc(C(C)(C)C)c(O)c(C(C)(C)C)c2)n[nH]c1=S	-2	4	20	5	10	6
COc1ccccc1OCCCOc1cccc(/C=C2\SC(=O)NC2=O)c1	0	2	37	16*	4	4
N[C@@H](Cc1cc(I)c(Oc2cc(I)c(O)c(I)c2)c(I)c1)C(=O)O	.	1	19	16*	3	.
Cc1cc(/C=N/n2cnnc2)c(C)n1-c1ccccc1	1	2	-1	1	-1	1
Cc1cc(Cl)ccc1OC(C)C(=O)Nc1ccc(S(=O)(=O)Nc2cnc3ccccc3n2)cc1 (centres undefined)	1	5	67*	7	-7	14
Cc1ccc(-n2c(O)c(C=Nc3ccccc3-c3n[nH]c(=S)[nH]c3=O)c3ccccc3c2=O)c(C)c1	-6	3	73*	8	2	8
COC(=O)CCCC1=CC2=CC(=O)C(C)(OC(=O)c3cccs3)C(=O)C2=CN1Cc1ccc2c(c1)OCO2 (centres undefined)	6	2	7	18*	-2	-1
Cc1ccc(C(=O)CC(=O)c2ccccc2)cc1	-2	0	53*	-3	-1	3
COc1ccc(/C=C/C(=O)NC(=S)NNC(=O)c2ccco2)cc1OC	8	-1	84*	5	-2	2
Cc1ccc(NC2=C/C(=N/S(=O)(=O)c3cccs3)c3ccccc3C2=O)cc1C	3	2	9	2	5	1
